Screening results: PubChem, several laboratories
MEKK3 PB1 HTS: modulators of MEKK3-MEK5 PB1 binding, primary screen, biochemical, wildtype MEKK3, multiplex bead flow cytometry, Alexa488-MEK5. Mitogen-activated protein kinase kinase kinase 3 (Homo sapiens), Q99759. bead-based flow cytometry, Alexa488-MEK5 binding to MEKK3; actives lie on both sides; 0 = blocked by unlabeled MEK5, 100 = vehicle. binding response (% of control), % at 10 µM. hit rate 1.4% among 290,000;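 active = binding response more than 3 SD above or below the average of its plate-row segment, actives on both sides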;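 note: Alexa488 bead fluorescence after subtracting the streptavidin-only scavenger bead signal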
Target sequence (Q99759 whole entry, looked up): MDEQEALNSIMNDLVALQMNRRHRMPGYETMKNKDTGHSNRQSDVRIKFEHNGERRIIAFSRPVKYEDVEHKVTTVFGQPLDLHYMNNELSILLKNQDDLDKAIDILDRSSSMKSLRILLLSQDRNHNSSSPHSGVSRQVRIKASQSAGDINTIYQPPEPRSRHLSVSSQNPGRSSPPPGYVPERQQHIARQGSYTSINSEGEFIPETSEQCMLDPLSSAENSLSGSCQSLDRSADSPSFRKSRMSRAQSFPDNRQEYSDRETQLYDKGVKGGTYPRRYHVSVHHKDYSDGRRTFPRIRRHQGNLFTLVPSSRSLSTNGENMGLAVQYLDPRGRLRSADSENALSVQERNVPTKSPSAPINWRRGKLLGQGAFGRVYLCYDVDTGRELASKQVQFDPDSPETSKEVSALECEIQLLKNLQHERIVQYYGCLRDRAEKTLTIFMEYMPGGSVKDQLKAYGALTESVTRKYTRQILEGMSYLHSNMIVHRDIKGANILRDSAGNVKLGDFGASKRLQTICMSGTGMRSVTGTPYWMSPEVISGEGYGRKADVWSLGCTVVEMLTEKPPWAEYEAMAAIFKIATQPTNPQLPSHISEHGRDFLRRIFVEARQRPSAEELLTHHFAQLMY
Pf gametocyte: late stage P. falciparum gametocyte viability inhibitors, primary screen, ATP luminescence, HTS. inhibition, % at 10.9 µM. P. falciparum stage V gametocytes, 24 h. hit rate 0.065% among 150,000;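 active = inhibition above the mean plus 3 SD of compounds within the control limits, set per campaign, cut at about 38% in these data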;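 note: 0% = DMSO wells and 100% = medium only without gametocytes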
MEKK2wt PB1 HTS: modulators of MEK5 binding to wildtype MEKK2, primary screen, biochemical, multiplex bead flow cytometry, Alexa488-MEK5; hit rate 1.1% among 290,000; Alexa488-MEK5 binding to MEKK2 WT; actives lie on both sides; binding response (% of control), % at 10 µM; in the data active = binding response below about 67% or above about 130%
Arbovirus anti: antivirals against arbovirus infection, primary screen, cell-based, full library, 10K replicate subset | arbovirus infection cell-based antiviral screen | inhibition, % at 10 µM | hit rate 0.37% among 200,000; in the data active = inhibition above about 30%
MEKK2 mut-MEK5: MEK5 binding signal on mutant MEKK2 PB1, primary screen, biochemical, multiplex bead flow cytometry, Alexa488-MEK5 | Alexa488-MEK5 binding to MEKK2 mutant | percent response, % at 10 µM | hit rate 0.35% among 290,000; in the data active = percent response above about 24%, passing the limit was not always enough
MEKK2wt confirm: modulators of MEK5 binding to wildtype MEKK2, confirmation, biochemical, single concentration, multiplex bead flow cytometry; shares compounds with MEKK3 PB1 HTS; Alexa488-MEK5 binding to MEKK2 WT; actives lie on both sides; binding response (% of control), % at 10 µM; hit rate 2.4% among 5,900; in the data active = binding response below about 16% or above about 210%; inactive = in between
MEKK2mut confirm: mutant MEKK2 PB1-MEK5 binding signal retest – biochemical, single concentration, multiplex bead flow cytometry, confirmation. shares compounds with MEKK3 PB1 HTS. Alexa488-MEK5 binding to MEKK2 mutant. percent response, % at 10 µM. hit rate 2% among 5,900. AID 1893, 2009; in the data active = percent response mostly above about 71%, no sharp cut-off; inactive = mostly below about 38%;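 note: higher means compound restores mutant binding toward wildtype level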
MEKK3 confirm: MEKK3 wild-type PB1 binding to MEK5, inhibitors, confirmation, biochemical, bead multiplex flow cytometry, single concentration, wildtype | shares compounds with MEKK3 PB1 HTS | binding response (% of control), % at 10 µM | AID 1894, 2009 | hit rate 1.8% among 5,900 | Alexa488-MEK5 binding to MEKK3; hits give low values;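 active = binding response below 72% of control, or above a set upper limit, though filed actives all read lower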;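 note: 100% = DMSO only wells and 0% = binding blocked by excess unlabeled MEK5; lower values mean stronger disruption of MEK5 binding to MEKK3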
Active calls of the source: *; [ ] = another dose, or the depositor's remark. Compounds with a hit are over-represented: about 2.4% of the library has one in this group of screens.

O=C(CCOc1ccccc1)Nc1cccc(S(=O)(=O)Nc2ccccc2Cl)c1 was read as MEKK3 PB1 HTS 151*, Pf gametocyte -5, MEKK2wt PB1 HTS 99, Arbovirus anti 17, MEKK2 mut-MEK5 -2, MEKK2wt confirm 103, MEKK2mut confirm -3 and MEKK3 confirm 101.
Screening Cc1ccc(N/C=C2\C(=O)N(c3ccc(F)cc3F)C(c3cccnc3)S2(=O)=O)cc1 (centres undefined) returned MEKK3 PB1 HTS 131*, Pf gametocyte 0, MEKK2wt PB1 HTS 113, MEKK2 mut-MEK5 27, MEKK2wt confirm 104, MEKK2mut confirm 0 and MEKK3 confirm 101.
CC1(OC(=O)CCc2ccccc2)C(=O)C=C2C=C(c3ccc(C#N)cc3)N(CC3CC3)C=C2C1=O (centres undefined) was read as MEKK3 PB1 HTS 95, MEKK2wt PB1 HTS 92 and MEKK2 mut-MEK5 6.
Screening COc1ccc(C2/C=C\CN(C(=O)NC34CC5CC(CC(C5)C3)C4)CC(=O)N2Cc2ccc(F)cc2)cc1 (centres undefined) returned MEKK3 PB1 HTS 123, MEKK2wt PB1 HTS 147*, MEKK2 mut-MEK5 2, MEKK2wt confirm 96, MEKK2mut confirm -1 and MEKK3 confirm 102.
CN(C)CCN(C(=O)c1ccc(S(=O)(=O)N2CCCC2)cc1)c1nc2ccc(Br)cc2s1 was read as MEKK3 PB1 HTS 107, MEKK2wt PB1 HTS 138*, MEKK2 mut-MEK5 18, MEKK2wt confirm 177, MEKK2mut confirm 50 and MEKK3 confirm 109.
Screening CCN(CC)S(=O)(=O)c1cccc(NC(=O)CN(C)Cc2cccc(OC)c2)c1 returned MEKK3 PB1 HTS 86, Pf gametocyte -41, MEKK2wt PB1 HTS 89 and MEKK2 mut-MEK5 -13.
`CCOc1ccc(C(=O)NCC(=O)N2CCCC2)cc1` gave MEKK3 PB1 HTS 104, MEKK2wt PB1 HTS 104 and MEKK2 mut-MEK5 0.
For Cc1ccc(S(=O)(=O)NCC(C)NS(=O)(=O)c2ccc(C)cc2)cc1 (centres undefined) the results were MEKK3 PB1 HTS 108, MEKK2wt PB1 HTS 109, Arbovirus anti 2 and MEKK2 mut-MEK5 2.
`Cc1nn2c(NC(C)C)c3c(nc2c1-c1ccccc1)CCC3` gave MEKK3 PB1 HTS 98, Pf gametocyte -10, MEKK2wt PB1 HTS 98 and MEKK2 mut-MEK5 0.
For CC1CCN(CC(O)Cn2c3ccccc3c3ccccc32)CC1 (centres undefined) the results were MEKK3 PB1 HTS 103, Pf gametocyte -4, MEKK2wt PB1 HTS 120 and MEKK2 mut-MEK5 2.
For CS(=O)(=O)N1N=C(c2cccs2)CC1c1ccccc1O (centres undefined) the results were MEKK3 PB1 HTS 77, MEKK2wt PB1 HTS 0.0*[inhibitor], Arbovirus anti -5, MEKK2 mut-MEK5 -7, MEKK2wt confirm 101, MEKK2mut confirm 2 and MEKK3 confirm 101.
`CN(CCCN1c2ccccc2CCc2ccccc21)CC(=O)c1ccc(Cl)cc1` gave MEKK3 PB1 HTS 107, MEKK2wt PB1 HTS 165*, MEKK2 mut-MEK5 18, MEKK2wt confirm 130, MEKK2mut confirm 16 and MEKK3 confirm 96.
`COc1cc(/C=N/NC(=O)c2sc(N)c(C#N)c2C)ccc1O` gave MEKK3 PB1 HTS 106, MEKK2wt PB1 HTS 104, Arbovirus anti 1 and MEKK2 mut-MEK5 7.
For S=c1nc(SCc2ccccc2)[nH]c2ccccc12 the results were MEKK3 PB1 HTS 49*[inhibitor], Pf gametocyte 14, MEKK2wt PB1 HTS 50, Arbovirus anti 5, MEKK2 mut-MEK5 -18, MEKK2wt confirm 115, MEKK2mut confirm 4 and MEKK3 confirm 102.
`COc1ccc(C2c3c(ncn(CCN4CCOCC4)c3=N)Oc3ccc4ccccc4c32)cc1OC` (centres undefined) gave MEKK3 PB1 HTS 109, MEKK2wt PB1 HTS 163*, Arbovirus anti -14, MEKK2 mut-MEK5 21, MEKK2wt confirm 153, MEKK2mut confirm 28 and MEKK3 confirm 107.
`CCOC(=O)C1CCCN(C(=O)c2ccc(C)c(NC(=O)C3=C(C)OCCS3)c2)C1` (centres undefined) gave MEKK3 PB1 HTS 97, MEKK2wt PB1 HTS 93 and MEKK2 mut-MEK5 0.
`Cc1ccc(N2C(=O)C3C(c4ccccc4)N4CCCN4C3(C)C2=O)cc1` (centres undefined) gave MEKK3 PB1 HTS 66*[inhibitor], Pf gametocyte -12, MEKK2wt PB1 HTS 84, Arbovirus anti -6, MEKK2 mut-MEK5 -1, MEKK2wt confirm 105, MEKK2mut confirm 2 and MEKK3 confirm 102.
For CCc1ccc(NC(=O)C2CCCN2S(=O)(=O)c2ccc3c(c2)n(C)c(=O)c(=O)n3C)cc1 (centres undefined) the results were MEKK3 PB1 HTS 68*[inhibitor], Pf gametocyte 16, MEKK2wt PB1 HTS 80, MEKK2 mut-MEK5 -12, MEKK2wt confirm 103, MEKK2mut confirm 6 and MEKK3 confirm 104.
For O=C(O)CCCC(=O)Nc1cccc(C(=O)Nc2ccccc2C(=O)O)c1 the results were MEKK3 PB1 HTS 101, Pf gametocyte -11, MEKK2wt PB1 HTS 96, Arbovirus anti 5 and MEKK2 mut-MEK5 2.
For COC(=O)c1ccc2c(=O)n(CCCCCC(=O)N3CCN(c4ccccc4)CC3)c(=O)[nH]c2c1 the results were MEKK3 PB1 HTS 122*, Pf gametocyte -36, MEKK2wt PB1 HTS 119, Arbovirus anti 14, MEKK2 mut-MEK5 6, MEKK2wt confirm 100, MEKK2mut confirm 0 and MEKK3 confirm 102.
O=C(C1=C[C@H](c2ccccc2)C[C@H](OCc2ccc(CO)cc2)O1)N1CCOCC1 was read as MEKK3 PB1 HTS 101, MEKK2wt PB1 HTS 98, Arbovirus anti 0 and MEKK2 mut-MEK5 -2.
Screening C=C1CCC[C@]2(C)C[C@H]3OC(=O)C(CNC(C)CCCC(C)C)[C@H]3CC12 (some centres undefined) returned MEKK3 PB1 HTS 109, MEKK2wt PB1 HTS 138*, MEKK2 mut-MEK5 17, MEKK2wt confirm 138, MEKK2mut confirm 29 and MEKK3 confirm 107.
